Of roughly 8,800 targets only a part is listed; those with a hit were picked by preference. About 0.5% of all pairs of compound and target were hits. Values without a mark were called inactive.
How the values were obtained:
Assay in all cases: log2 fold change, soluble protein after heating vs DMSO (PISA); higher = thermal stabilisation; K562 lysate, 10 uM; active = over 0.2 and 3.5 SD of the protein, either way, in both replicates (recomputed)
vemurafenib = compound: CCCS(=O)(=O)Nc1ccc(F)c(C(=O)c2c[nH]c3ncc(-c4ccc(Cl)cc4)cc23)c1F [vemurafenib]
Method in brief: (§1)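 A 30 min treatment with 10 μM compound was applied to crude K562 extract at 1 mg/mL protein in PBS pH 7.4 with 1 mM MgCl2. Heating for 3 min spanned 48°C-58°C, after which aliquots were pooled, adjusted to 0.5% NP-40 at 4°C and spun at 21,000xg for 90 min. TMTpro 16plex LC-MS/MS of the supernatant, with channel sums equalised, gave values recorded as log-two fold change in thermal stability against solvent controls, from duplicates.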

[1] = compound: CCCS(=O)(=O)Nc1ccc(F)c(C(=O)c2c[nH]c3ncc(Cl)cc23)c1F
Method in brief: as §1

barasertib = compound: CCN(CCCOc1ccc2c(Nc3cc(CC(=O)Nc4cccc(F)c4)[nH]n3)ncnc2c1)CCOP(=O)(O)O [barasertib]
Method in brief: as §1

[2] = compound: CC[C@@H]1C(=O)N(C)c2cnc(Nc3ccc(C(=O)NC4CCN(C)CC4)cc3OC)nc2N1C1CCCC1
Method in brief: as §1

volasertib = compound: CC[C@@H]1C(=O)N(C)c2cnc(Nc3ccc(C(=O)N[C@H]4CC[C@H](N5CCN(CC6CC6)CC5)CC4)cc3OC)nc2N1C(C)C [volasertib]
Method in brief: as §1

[3] = compound: CCn1c(C(=O)N(C2CC2)C2CC2)cc2c3c(ncn3C)c(Nc3cc(C)n(C)n3)nc21
Method in brief: as §1

[4] = compound: CCn1cc(-c2ccnc3[nH]c(-c4cccc(CN(C)C)c4)cc23)c(-c2ccc(NC(=O)N(C)C)cc2)n1
Method in brief: as §1

[5] = compound: CN1CCC(CNc2ccc3ncc(-c4cccc(OC(F)(F)F)c4)n3n2)CC1
Method in brief: as §1

saracatinib = compound: CN1CCN(CCOc2cc(OC3CCOCC3)c3c(Nc4c(Cl)ccc5c4OCO5)ncnc3c2)CC1 [saracatinib]
Method in brief: as §1

sotrastaurin = compound: CN1CCN(c2nc(C3=C(c4c[nH]c5ccccc45)C(=O)NC3=O)c3ccccc3n2)CC1 [sotrastaurin]
Method in brief: as §1

alvocidib = compound: CN1CC[C@H](c2c(O)cc(O)c3c(=O)cc(-c4ccccc4Cl)oc23)[C@H](O)C1 [alvocidib]
Method in brief: as §1

Tubastatin A = compound: CN1CCc2c(c3ccccc3n2Cc2ccc(C(=O)NO)cc2)C1 [Tubastatin A]
Method in brief: as §1

[6] = compound: CNC(=O)C1=CC=CC=C1NC2=NC(=NC=C2Cl)NC3=C(C=C(C=C3)N4CCOCC4)OC
Method in brief: as §1

defactinib = compound: CNC(=O)c1ccc(Nc2ncc(C(F)(F)F)c(NCc3nccnc3N(C)S(C)(=O)=O)n2)cc1 [defactinib]
Method in brief: as §1

[7] = compound: CNc1nc(-c2ccc3c(N)n[nH]c3c2)cc(N2C[C@@H](C(=O)NC3CCCCC3)CC[C@H]2C)n1
Method in brief: as §1

encorafenib = compound: COC(=O)N[C@@H](C)CNc1nccc(-c2cn(C(C)C)nc2-c2cc(Cl)cc(NS(C)(=O)=O)c2F)n1 [encorafenib]
Method in brief: as §1

[8] = compound: COC(=O)[C@H](CCSC)NC(=O)C1=C(C=C(C=C1)NC[C@H](CS)N)C2=CC=CC=C2
Method in brief: as §1

alisertib = compound: COc1cc(Nc2ncc3c(n2)-c2ccc(Cl)cc2C(c2c(F)cccc2OC)=NC3)ccc1C(=O)O [alisertib]
Method in brief: as §1

[9] = compound: COc1cc2nc(-c3cc(F)ccc3O)nc(N[C@@H]3CNC[C@H]3C(C)(C)O)c2cc1OC
Method in brief: as §1

gefitinib = compound: COc1cc2ncnc(Nc3ccc(F)c(Cl)c3)c2cc1OCCCN1CCOCC1 [gefitinib]
Method in brief: as §1

UniProt Q15283, sequence (Q15283 whole entry, looked up): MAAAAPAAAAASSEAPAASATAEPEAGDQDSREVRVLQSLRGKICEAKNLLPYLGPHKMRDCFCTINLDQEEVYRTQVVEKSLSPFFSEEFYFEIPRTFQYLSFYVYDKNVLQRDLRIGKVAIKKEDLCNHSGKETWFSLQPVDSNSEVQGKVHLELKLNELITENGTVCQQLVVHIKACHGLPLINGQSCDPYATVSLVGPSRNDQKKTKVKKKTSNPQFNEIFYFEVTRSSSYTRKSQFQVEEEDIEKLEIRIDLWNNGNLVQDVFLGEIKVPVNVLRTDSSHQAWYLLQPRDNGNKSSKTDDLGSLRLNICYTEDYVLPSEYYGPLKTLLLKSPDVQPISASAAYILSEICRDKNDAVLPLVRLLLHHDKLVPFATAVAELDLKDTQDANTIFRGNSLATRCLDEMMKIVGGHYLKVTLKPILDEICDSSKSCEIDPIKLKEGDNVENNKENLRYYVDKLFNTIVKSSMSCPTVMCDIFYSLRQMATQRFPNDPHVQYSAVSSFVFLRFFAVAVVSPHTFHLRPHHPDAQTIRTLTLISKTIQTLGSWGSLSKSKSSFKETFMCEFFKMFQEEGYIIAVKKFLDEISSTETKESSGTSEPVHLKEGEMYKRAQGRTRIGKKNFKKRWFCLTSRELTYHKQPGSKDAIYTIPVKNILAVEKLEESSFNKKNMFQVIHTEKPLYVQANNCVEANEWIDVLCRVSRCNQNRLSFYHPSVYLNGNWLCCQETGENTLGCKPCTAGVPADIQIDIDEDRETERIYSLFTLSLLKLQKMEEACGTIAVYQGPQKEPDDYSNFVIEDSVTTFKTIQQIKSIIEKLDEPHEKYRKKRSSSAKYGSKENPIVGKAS
UniProt Q13530, sequence (Q13530 whole entry, looked up): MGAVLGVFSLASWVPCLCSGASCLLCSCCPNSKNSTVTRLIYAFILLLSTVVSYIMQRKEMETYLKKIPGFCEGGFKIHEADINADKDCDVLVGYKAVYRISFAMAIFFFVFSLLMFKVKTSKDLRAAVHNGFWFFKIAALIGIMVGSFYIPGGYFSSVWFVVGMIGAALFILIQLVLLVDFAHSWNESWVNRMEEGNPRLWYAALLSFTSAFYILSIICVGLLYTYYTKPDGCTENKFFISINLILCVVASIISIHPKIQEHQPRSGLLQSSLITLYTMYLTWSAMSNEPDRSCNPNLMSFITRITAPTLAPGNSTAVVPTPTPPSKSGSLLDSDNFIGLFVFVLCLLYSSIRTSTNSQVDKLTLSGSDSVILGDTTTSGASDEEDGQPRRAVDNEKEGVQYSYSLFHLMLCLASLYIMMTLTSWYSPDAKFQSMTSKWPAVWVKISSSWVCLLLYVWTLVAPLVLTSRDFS
UniProt Q6GYQ0, sequence (Q6GYQ0 whole entry, looked up): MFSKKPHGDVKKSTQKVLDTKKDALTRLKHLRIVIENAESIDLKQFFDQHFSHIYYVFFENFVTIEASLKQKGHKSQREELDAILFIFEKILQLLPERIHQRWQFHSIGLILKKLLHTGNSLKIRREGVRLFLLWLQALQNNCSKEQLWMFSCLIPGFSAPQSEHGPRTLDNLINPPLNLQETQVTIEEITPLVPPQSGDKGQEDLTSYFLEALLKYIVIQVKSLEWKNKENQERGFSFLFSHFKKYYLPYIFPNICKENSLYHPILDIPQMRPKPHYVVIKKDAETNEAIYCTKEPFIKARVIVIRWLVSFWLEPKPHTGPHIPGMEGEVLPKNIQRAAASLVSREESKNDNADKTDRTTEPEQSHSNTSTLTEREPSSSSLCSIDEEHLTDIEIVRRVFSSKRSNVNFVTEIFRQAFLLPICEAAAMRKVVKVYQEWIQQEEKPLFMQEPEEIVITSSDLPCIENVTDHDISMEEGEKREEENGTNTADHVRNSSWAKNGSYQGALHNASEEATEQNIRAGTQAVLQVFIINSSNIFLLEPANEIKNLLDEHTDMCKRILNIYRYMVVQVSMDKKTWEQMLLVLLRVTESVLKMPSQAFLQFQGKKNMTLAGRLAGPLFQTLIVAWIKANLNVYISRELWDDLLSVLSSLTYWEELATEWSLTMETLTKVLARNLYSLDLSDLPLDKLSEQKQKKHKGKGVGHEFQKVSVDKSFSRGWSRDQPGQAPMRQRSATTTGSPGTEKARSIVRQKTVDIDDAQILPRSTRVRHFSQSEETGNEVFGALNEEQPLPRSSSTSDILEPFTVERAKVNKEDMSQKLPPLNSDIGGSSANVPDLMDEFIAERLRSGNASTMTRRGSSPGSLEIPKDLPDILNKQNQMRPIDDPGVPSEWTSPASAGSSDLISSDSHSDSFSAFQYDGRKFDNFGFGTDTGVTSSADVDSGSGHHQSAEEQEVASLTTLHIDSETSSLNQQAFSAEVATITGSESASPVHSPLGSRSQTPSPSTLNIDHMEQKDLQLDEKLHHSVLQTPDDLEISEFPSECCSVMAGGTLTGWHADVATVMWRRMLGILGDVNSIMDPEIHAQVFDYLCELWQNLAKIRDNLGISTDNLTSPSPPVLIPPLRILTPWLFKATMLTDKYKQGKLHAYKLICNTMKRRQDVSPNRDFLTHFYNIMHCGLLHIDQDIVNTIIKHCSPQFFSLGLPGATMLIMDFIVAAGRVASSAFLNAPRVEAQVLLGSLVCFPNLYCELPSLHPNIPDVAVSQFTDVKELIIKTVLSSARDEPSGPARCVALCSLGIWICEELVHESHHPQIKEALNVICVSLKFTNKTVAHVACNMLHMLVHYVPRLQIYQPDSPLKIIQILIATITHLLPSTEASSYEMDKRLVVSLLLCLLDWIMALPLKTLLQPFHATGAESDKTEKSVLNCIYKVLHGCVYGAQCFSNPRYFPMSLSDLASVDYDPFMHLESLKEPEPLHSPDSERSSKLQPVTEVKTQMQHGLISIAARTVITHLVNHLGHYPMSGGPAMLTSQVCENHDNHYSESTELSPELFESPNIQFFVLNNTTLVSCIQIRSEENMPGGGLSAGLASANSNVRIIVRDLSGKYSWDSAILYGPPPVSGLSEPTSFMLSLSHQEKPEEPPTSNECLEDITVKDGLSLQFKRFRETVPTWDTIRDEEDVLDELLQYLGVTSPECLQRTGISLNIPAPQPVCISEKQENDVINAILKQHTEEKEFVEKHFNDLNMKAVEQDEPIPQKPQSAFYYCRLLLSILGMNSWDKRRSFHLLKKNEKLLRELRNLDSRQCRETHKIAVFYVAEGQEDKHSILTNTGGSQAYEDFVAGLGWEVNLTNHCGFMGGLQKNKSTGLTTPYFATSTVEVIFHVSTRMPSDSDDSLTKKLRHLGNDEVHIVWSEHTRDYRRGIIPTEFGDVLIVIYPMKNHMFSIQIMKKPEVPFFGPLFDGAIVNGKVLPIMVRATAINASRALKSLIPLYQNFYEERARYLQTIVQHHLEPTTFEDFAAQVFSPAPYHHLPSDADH
UniProt P31040, sequence (P31040 whole entry, looked up): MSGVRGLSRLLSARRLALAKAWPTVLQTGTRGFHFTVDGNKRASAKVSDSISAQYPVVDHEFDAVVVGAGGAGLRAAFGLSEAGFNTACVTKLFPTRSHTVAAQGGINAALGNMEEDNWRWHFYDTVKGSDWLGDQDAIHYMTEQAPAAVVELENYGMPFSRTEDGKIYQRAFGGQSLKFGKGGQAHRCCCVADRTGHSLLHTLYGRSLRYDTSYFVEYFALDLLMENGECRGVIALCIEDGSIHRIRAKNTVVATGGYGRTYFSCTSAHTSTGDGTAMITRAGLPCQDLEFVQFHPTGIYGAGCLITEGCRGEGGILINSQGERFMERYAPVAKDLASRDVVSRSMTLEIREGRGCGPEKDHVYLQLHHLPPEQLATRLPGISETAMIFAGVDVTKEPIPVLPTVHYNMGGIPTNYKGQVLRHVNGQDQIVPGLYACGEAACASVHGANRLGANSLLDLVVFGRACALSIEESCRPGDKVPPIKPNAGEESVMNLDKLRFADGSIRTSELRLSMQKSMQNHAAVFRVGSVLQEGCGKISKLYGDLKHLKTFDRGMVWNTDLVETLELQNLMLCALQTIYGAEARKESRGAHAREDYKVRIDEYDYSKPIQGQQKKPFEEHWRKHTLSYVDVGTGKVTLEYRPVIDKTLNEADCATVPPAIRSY
UniProt Q9UKL0, sequence (Q9UKL0 whole entry, looked up): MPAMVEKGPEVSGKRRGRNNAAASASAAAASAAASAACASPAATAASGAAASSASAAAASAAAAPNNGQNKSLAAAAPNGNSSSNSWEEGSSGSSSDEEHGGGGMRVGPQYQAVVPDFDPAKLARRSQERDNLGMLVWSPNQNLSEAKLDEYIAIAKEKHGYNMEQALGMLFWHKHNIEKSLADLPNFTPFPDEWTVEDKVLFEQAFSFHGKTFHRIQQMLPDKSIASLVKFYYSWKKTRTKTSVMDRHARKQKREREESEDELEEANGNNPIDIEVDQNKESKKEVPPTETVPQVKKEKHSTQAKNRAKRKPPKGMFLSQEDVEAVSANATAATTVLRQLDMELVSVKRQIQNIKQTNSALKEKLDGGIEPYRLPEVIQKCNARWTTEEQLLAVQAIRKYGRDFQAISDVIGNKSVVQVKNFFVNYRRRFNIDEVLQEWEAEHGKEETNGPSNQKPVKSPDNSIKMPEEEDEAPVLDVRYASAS
UniProt P78406, sequence (P78406 whole entry, looked up): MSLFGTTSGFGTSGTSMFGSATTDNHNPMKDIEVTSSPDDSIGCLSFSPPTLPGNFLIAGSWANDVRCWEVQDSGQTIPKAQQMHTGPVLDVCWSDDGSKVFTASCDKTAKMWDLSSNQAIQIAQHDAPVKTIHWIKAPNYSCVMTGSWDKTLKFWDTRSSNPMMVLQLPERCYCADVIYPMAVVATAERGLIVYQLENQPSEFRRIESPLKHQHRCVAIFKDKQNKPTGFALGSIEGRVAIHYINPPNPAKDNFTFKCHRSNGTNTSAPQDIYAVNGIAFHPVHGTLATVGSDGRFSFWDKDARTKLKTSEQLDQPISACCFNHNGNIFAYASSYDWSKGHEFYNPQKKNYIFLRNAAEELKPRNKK
UniProt P31949, sequence (P31949 whole entry, looked up): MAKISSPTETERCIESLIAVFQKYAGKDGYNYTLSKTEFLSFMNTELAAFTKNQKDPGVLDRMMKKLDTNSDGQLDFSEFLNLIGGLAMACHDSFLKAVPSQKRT

Target	log2 fold change (vemurafenib)	log2 fold change [1]	log2 fold change (barasertib)	log2 fold change [2]	log2 fold change (volasertib)	log2 fold change [3]	log2 fold change [4]	log2 fold change [5]	log2 fold change (saracatinib)	log2 fold change (sotrastaurin)	log2 fold change (alvocidib)	log2 fold change (Tubastatin A)	log2 fold change [6]	log2 fold change (defactinib)	log2 fold change [7]	log2 fold change (encorafenib)	log2 fold change [8]	log2 fold change (alisertib)	log2 fold change [9]	log2 fold change (gefitinib)
RPL37A (UniProt P61513)	0.003	-0.002	-0.013	-0.01	-0.015	-0.044	0.371 (active)	-0.158	-0.035	-0.138	0.159	0.024	0.022	-0.045	0.161	0.004	0.021	-0.006	0.004	-0.064
RNF40 (UniProt O75150)	0.001	0.008	0.043	-0.005	-0.047	0.002	0.011	-0.033	0.033	-0.012	-0.003	-0.102	0.023	0.022	-0.006	0.015	0.079	-0.002	0	0.013
SERINC3 (UniProt Q13530)	0.05	0.074	-0.02	0.039	0.066	-0.05	-0.443 (active)	0.224	0.052	0.081	-0.074	-0.008	0.057	-0.091	0.065	0.023	-0.109	-0.047	0.055	0.014
SDHA (UniProt P31040)	0.042	0.018	-0.032	-0.004	0.002	-0.003	-0.022	0.02	-0.02	0.005	-0.004	-0.012	0	-0.04	0.002	-0.023	-0.04	-0.023	-0.014	-0.031
RSU1 (UniProt Q15404)	-0.006	0.005	-0.067	0.026	0.022	0.004	0.405 (active)	-0.143	-0.032	-0.019	0.12	0.057	-0.021	-0.042	-0.008	-0.035	-0.035	-0.005	0.015	0.023
SDHC (UniProt Q99643)	-0.035	-0.022	0.031	-0.089	0.044	0.04	-0.307 (active)	0.156	0.063	0.062	-0.114	-0.056	0.047	0.146	0.097	0.034	0.055	0.018	-0.007	0.011
RCOR1 (UniProt Q9UKL0)	0.028	-0.03	0.108	-0.008	0.003	-0.001	-0.071	0.017	0.001	0.004	-0.031	-0.021	-0.017	-0.039	0.014	0.01	0.115	0.023	0.027	-0.011
RECQL5 (UniProt O94762)	-0.028	-0.045	0.02	0.069	-0.187	-0.01	0.131	-0.222	0.018	0.003	0.057	-0.053	-0.071	0.068	0.074	0.225	0.016	-0.003	0.09	0.03
RASA2 (UniProt Q15283)	0.069	0.025	-0.02	-0.055	-0.018	0.02	-0.028	-0.013	0.068	-0.017	0	-0.078	0.019	0.053	-0.064	-0.059	0.113	-0.003	-0.008	-0.003
RALGAPA1 isoform 6 (UniProt Q6GYQ0)	-0.008	0.017	0.196	0.02	-0.03	-0.007	-0.377 (active)	0.074	0.049	0.03	-0.102	0.033	0.007	0.069	0.003	0.016	0.094	-0.029	0.047	0.056
RPL27 (UniProt P61353)	-0.022	-0.002	0.011	-0.001	-0.008	-0.001	0.572 (active)	-0.079	0.019	-0.015	0.049	0.009	-0.015	0.006	0.056	-0.015	0.012	0.006	0.006	-0.023
S100A11 (UniProt P31949)	0.005	-0.015	0.008	0.037	0.098	0.004	-0.008	-0.052	0.023	-0.036	0.085	0.075	0.029	0.059	-0.011	-0.021	0.007	0.024	-0.01	-0.089
RAE1 (UniProt P78406)	-0.017	-0.021	-0.051	0.04	-0.081	0.018	-0.355 (active)	0.131	0.039	0.044	-0.038	-0.072	0.039	-0.004	-0.044	0.038	0.345 (active)	-0.015	-0.002	0.033
RBM8A (UniProt Q9Y5S9)	-0.086	-0.045	0.027	-0.091	-0.016	0.047	0.35	-0.198	-0.043	0.047	0.086	0.024	-0.024	0.017	-0.256	0.002	-0.069	0	-0.062	-0.024
RPAP1 (UniProt Q9BWH6)	-0.008	-0.012	0.012	-0.028	-0.053	0	-0.031	0.008	0.02	0.01	-0.001	-0.077	0.016	-0.006	0.007	0.019	-0.069	0.013	0.027	-0.007
ROCK1 (UniProt Q13464)	0.014	0.004	0.004	0.018	-0.045	0.001	-0.017	0.025	-0.017	0.015	0.004	0.013	-0.029	-0.02	0.039	-0.004	-0.019	-0.045	0.022	-0.004

Source: the supplement of paper PMC10849652
